Source: PubChem BioAssay AID1053144 (Broad Institute, 2014)
Screen size: about 3,400 compounds; about 160 (4.7%) were called active.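 Rule for the calls: active = fitted curve reaches 30% activation at a concentration no higher than the top valid tested dose, luminescence rising; inconclusive = no clear call, values can overlap the other calls; inactive = signal moving opposite to the expected increase, plus the rest.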 These entries were drawn from the full list. Measured potencies and affinities stand elsewhere.

assay: Wnt/beta-catenin signaling activators, dose response, cell-based, iPS-derived NPC, luciferase, Wnt3a, cherry-pick (AID 1053144); settings: NPC TCF/LEF luciferase reporter, Wnt3a EC25, 24 h; series mostly up to 26 µM; activation: at the top concentration;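 note: Wnt3a stimulus is conditioned medium from Wnt3a-transfected mouse L cells at 5% in well; 0% = neutral control wells and 100% = CHIR-99021 positive control wells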

Row | Structure (SMILES) | activation
1 | Nc1c(-c2cccc(Cl)c2)cnc2c(-c3ccccc3)cnn12 | 4.5% (inactive)
2 | Cc1occc1C(=O)N/N=C/c1ccc2c(c1)OCO2 | 2.18% (inactive)
3 | O=C(NN=Cc1ccc2c(c1)OCO2)c1ccccc1 | 18.2% (inactive)
4 | CCOC(=O)c1ccc(NC(=O)N(CC)CC)cc1 | 11.7% (inactive)
5 | CCOC(=O)c1ccc(-c2ccc(C=O)o2)cc1 | 7.08% (inactive)
6 | O=C(Nc1ccc2c(c1)OCCO2)c1cncc(Br)c1 | 6.75% (inactive)
7 | C=CCn1c(C)cc(C(=O)CSc2nc3ccccc3o2)c1C | 2.6% (inactive)
8 | COc1cc(C2C3=C(CC(C)(C)CC3=O)Nc3c2c(=O)[nH]c(=O)n3Cc2ccccc2)ccc1O (stereo not drawn) | 3.49% (inactive)
9 | O=C(c1ccc(Br)cc1)c1coc2ccc(O)cc12 | 18.8% (inactive)
10 | CC(=O)Oc1ccc2occ(C(=O)c3cccs3)c2c1 | 17.3% (inactive)
11 | COc1ccc(C(=O)NN/C(=N/S(=O)(=O)c2ccc(C)cc2)c2ccccc2)cc1 | 7.8% (inactive)
12 | Cc1[nH]c2ccc(F)cc2c1CCN1C(=O)OC(C)(C)C1(C)O (stereo not drawn) | 5.62% (inactive)
13 | COc1ccc(C(=O)O/N=C(\N)c2ccccc2)cc1OC | 11.8% (inactive)
14 | COc1cc(/C=C/C(=O)N2CCC=CC2=O)cc(OC)c1OC | -6.11% (inactive)
15 | Oc1ccc(-c2cn3ccccc3n2)cc1 | 23.2% (inactive)
16 | CC(=O)Nc1ccccc1OCC(=O)c1ccc2c(c1)OCO2 | 9.06% (inactive)
17 | Clc1ccccc1/C=C/c1nc(-c2cccnc2)no1 | 6.34% (inactive)
18 | C(=C\c1nc(-c2ccncc2)no1)/c1ccccc1 | 9.12% (inactive)
19 | Cc1ccc(NC(=O)C(=O)c2c[nH]c3ccccc23)cc1 | 9.92% (inactive)
20 | COc1ccc2[nH]cc(/C=C/C(=O)c3ccccc3)c2c1 | 20.3% (inactive)
21 | Cc1cccc2cc(/C=N/Nc3ccc(C(=O)O)cc3)c(Cl)nc12 | 8.76% (inactive)
22 | Brc1ccccc1-n1nnc(-c2cnc3ccccc3c2)n1 | 3.75% (inactive)
23 | COc1ccc(-c2ccc(SCC(=O)Nc3nnc(C)s3)nn2)cc1 | 3.75% (inactive)
24 | COc1ccc(C(=O)Nc2cc(C)on2)cc1 | 4.98% (inactive)
25 | O=C(COc1ccc2c(c1)CCC2)N1CCc2ccccc21 | 16.6% (inactive)

Row | Structure (SMILES) | activation
26 | O=C(COc1ccc([N+](=O)[O-])cc1Cl)N1CCc2ccccc21 | 5.95% (inactive)
27 | O=C(Nc1ccccc1O)c1csc2c1CCCC2 | 6.88% (inactive)
28 | O=C(Nc1ccccn1)C(=O)Nc1ccccn1 | 7.92% (inactive)
29 | Cc1cc(SCC(=O)c2ccc(Cl)cc2)nc(=O)[nH]1 | 8.19% (inactive)
30 | O=C(Nc1nc(-c2ccccn2)cs1)C12CC3CC(CC(O)(C3)C1)C2 | 8.62% (inactive)
31 | CCC(C)NC(=O)c1cc(-c2ccc3c(c2)OCO3)on1 (stereo not drawn) | 13.7% (inactive)
32 | c1ccc(N=NC2=NN(c3ccccc3)CS2)cc1 | 11.2% (inactive)
33 | O=c1c(N=Nc2ccccc2)c[nH]n1-c1ccccc1 | 14.2% (inactive)
34 | CCc1ccc(C(=O)CCC(=O)Nc2ccc(OC)c(S(=O)(=O)N3CCCCC3)c2)cc1 | 5.78% (inactive)
35 | CCOc1ccccc1-n1nnnc1SCC(=O)O | 0.553% (inactive)
36 | Cc1c(CC(=O)N[C@H](C(=O)O)C(C)C)c(=O)oc2cc3c(cc12)CCC(C)(C)O3 | 5.83% (inactive)
37 | Cn1cccc1-c1nc2ccc(NC(=O)c3ccco3)cc2[nH]1 | 11.8% (inactive)
38 | O=C(Nc1ccc2nc(-c3ccco3)[nH]c2c1)c1ccco1 | 12.9% (inactive)
39 | O=C(Nc1ccc2c(c1)Cc1ccccc1-2)c1ccccc1F | 6.96% (inactive)
40 | Cc1ccc(C)c(N2CCN(C(=O)CCc3nc(-c4ccccc4C(F)(F)F)no3)CC2)c1 | 12.2% (inactive)
41 | CCOC(=O)C1CCCN(C(=O)CCc2nnc(-c3ccc(C(C)=O)s3)o2)C1 (stereo not drawn) | 10.3% (inactive)
42 | Cc1ccc(OCc2cc(C(=O)N3CCN(c4ccccc4)CC3)no2)cc1C | 15.5% (inactive)
43 | CC(=O)Nc1cccc(NC(=O)c2cc3ccccc3o2)c1 | 7.51% (inactive)
44 | CC(C)(C)C(=O)Nc1ccc(C(=O)Nc2cccnc2)cc1 | 4.16% (inactive)
45 | COc1cc(/C=C/c2ccc3cccc(O)c3n2)cc(Cl)c1OC | 2.28% (inactive)
46 | COc1cccc(/C=C/c2ccc3cccc(O)c3n2)c1OC | 6.83% (inactive)
47 | COc1cc(/C=C/C(=O)OCC(=O)NCCc2ccccc2)cc(OC)c1OC | 1.5% (inactive)
48 | Oc1ccc(Cl)cc1C=NN1CCCCCC1 | 5.75% (inactive)
49 | CCN1CCN(C(=O)c2ccc(-c3nc4ccccc4s3)s2)CC1 | 6.07% (inactive)
50 | COc1ccc(-c2nc3ccccc3s2)cc1NC(C)=O | 8.89% (inactive)

Row | Structure (SMILES) | activation
51 | CN(CCO)c1c2c(nc3cc(-c4cccc(F)c4)nn13)CCCC2 | 4.94% (inactive)
52 | O=[N+]([O-])c1cccc(C2=NC(c3ccccc3)CO2)c1 (stereo not drawn) | 5.82% (inactive)
53 | O=C(c1ccccc1)c1nnc(-c2ccccc2F)o1 | 3.17% (inactive)
54 | O=C(c1cc(-c2cccc(O)c2)on1)N1CCOCC1 | 0.173% (inactive)
55 | O=C(c1cc(-c2cccc(O)c2)on1)N1CCCCC1 | 5.31% (inactive)
56 | Cc1cc(=O)oc2cc(OCC(=O)Nc3nccs3)ccc12 | 5.74% (inactive)
57 | Cn1cccc1/C=C1\SC(=O)N(c2ccccc2)C1=O | 6.73% (inactive)
58 | CCn1cc(S(=O)(=O)CC(=O)Nc2ccc3c(c2)OCO3)c2ccccc21 | 1.02% (inactive)
59 | CC(=O)Oc1ccc(-c2csc(Nc3ccccn3)n2)cc1 | 6.84% (inactive)
60 | CC(=O)c1sc(NC(=O)c2ccc3c(c2)OCO3)nc1C | 5.81% (inactive)
61 | CC(C)NC(=O)N1CCCN(c2nc3ccc(Cl)cc3s2)CC1 | 0.108% (inactive)
62 | Cc1ccc2c(c1)COc1c3ccc(C(=O)NC(C)C)cc3nn1-2 | 10.5% (inactive)
63 | C=CCNC(=O)c1ccc2c3n(nc2c1)-c1ccc(C)cc1CO3 | 15.7% (inactive)
64 | CC(C)NC(=O)c1ccc2c3n(nc2c1)-c1ccc(Cl)cc1CO3 | 17.6% (inactive)
65 | Cc1ccc2c(c1)COc1c3ccc(C(=O)NCCO)cc3nn1-2 | 9.09% (inactive)
66 | C[C@@H](CO)NC(=O)c1ccc2c3n(nc2c1)-c1ccc(Cl)cc1CO3 | 13.9% (inactive)
67 | O=C(NCCO)c1ccc2c3n(nc2c1)-c1ccccc1CO3 | 7.92% (inactive)
68 | O=C(c1ccco1)N1CCN(c2ccc(N3CCCCC3)nn2)CC1 | 7.55% (inactive)
69 | c1cn2c(Nc3ccc4c(c3)OCCO4)c(-c3ccc(N4CCOCC4)cc3)nc2cn1 | 9.24% (inactive)
70 | Cc1nn(C(=O)c2cccs2)c(N)c1-c1ccccc1 | 11.2% (inactive)
71 | O=C(/C=C/c1ccc([N+](=O)[O-])cc1)Nc1cccnc1 | 10.1% (inactive)
72 | COc1ccc(OC)c(NC(=O)CSc2nnc(C3CCCCC3)n2-c2ccccc2)c1 | 0.506% (inactive)
73 | O=C(COc1ccc2ccccc2c1)N1CCCC1 | 7.07% (inactive)
74 | O=C(OCC(=O)N1CCOCC1)c1ccc2ccccc2c1O | 9.5% (inactive)
75 | O=C(Nc1ccc(-c2cn3ccsc3n2)cc1)C1CC1 | 8.33% (inactive)

Row | Structure (SMILES) | activation
76 | O=C(Nc1ccc(C(=O)c2ccccc2)cc1)c1ccccc1 | 6.68% (inactive)
77 | O=c1c2cc(-c3ccccc3)sc2nc2n1CCC2 | 9.92% (inactive)
78 | CCOC(=O)c1sc2nc(-c3cccnc3)ccc2c1N | 14.6% (inactive)
79 | CC(C)c1[nH]nc2c1C(C1C=CCCC1)C(C#N)=C(N)O2 (stereo not drawn) | 9.36% (inactive)
80 | COc1ccc2cc(CCNC(=O)c3ccco3)c(=O)[nH]c2c1 | 17.9% (inactive)
81 | CCCNC(=O)c1cc(-c2ccc3c(c2)OCO3)on1 | 7.07% (inactive)
82 | CCCNC(=O)c1oc2ccc3c(c2c1C)C(=O)CC(C)(C)O3 | 10.9% (inactive)
83 | Cc1cccn2cc(-c3ccc(F)cc3)nc12 | 20% (inactive)
84 | COc1cc2ccc(-c3ccc4ccccc4n3)cc2cc1OC | 12.8% (inactive)
85 | c1ccc(-c2ccc3ccccc3n2)cc1 | 15% (inactive)
86 | Cc1occc1C(=O)NNC(=O)c1ccccc1F | 3.75% (inactive)
87 | CCCCNc1c(-c2ccc(-c3cccc(Cl)c3)cc2)nc2ccccn12 | -4.29% (inactive)
88 | COc1ccc(C)cc1NC(=O)CSc1nnnn1Cc1ccccc1 | 2.28% (inactive)
89 | COCCNC(=O)c1cc2sc3ccccc3c2s1 | 8.53% (inactive)
90 | COC(=O)c1cc2c(s1)-c1ccc(OC)cc1CC2 | 10% (inactive)
91 | CCC1CCC(NC(=O)Nc2cccc(OC)c2)CC1 (stereo not drawn) | 7.93% (inactive)
92 | Oc1ccc(-c2cnc3ccccc3n2)cc1 | 9.09% (inactive)
93 | Cc1cc2ncc(-c3ccccc3)nc2cc1C | 4.06% (inactive)
94 | CCC(=O)n1nc(-c2ccc(Cl)cc2)nc1SC | 8.35% (inactive)
95 | CCCCC12CN3CCN(CC(C3)/C1=N\NC(=O)c1ccccc1N)C2 | 1.36% (inactive)
96 | CN(C)c1cccc(-c2csc(N3CCC(C(N)=O)CC3)n2)c1 | 10.6% (inactive)
97 | Cn1cccc1C(=O)OCC(=O)c1ccc(Br)s1 | 11.6% (inactive)
98 | Cc1ccc(C(=O)COC(=O)c2cccc(O)c2)s1 | 4.71% (inactive)
99 | CCOc1ccc(N2C(=O)CC(SCCN)C2=O)cc1 (stereo not drawn) | 5.05% (inactive)
100 | O=C(Nc1ccccc1)C1=C[C@@H](C2CC2)C[C@@H](OCc2ccc(CO)cc2)O1 | 6.41% (inactive)

Row | Structure (SMILES) | activation
101 | O=C1c2ccccc2C(=O)C1c1ccnc2ccccc12 | 3.26% (inactive)
102 | O=C1/C(=C/c2ccc(O)cc2)COc2ccccc21 | -0.294% (inactive)
103 | O=C(Nc1nccs1)c1c(O)c2c([nH]c1=O)CCCC2 | 10.9% (inactive)
104 | Cc1ccc2cc(NC(=O)c3ccccc3)ccc2n1 | 4.37% (inactive)
105 | O=C(Nc1ccc2ccccc2c1)c1cccc(F)c1 | 13.7% (inactive)
106 | COc1cccc(-c2nc(-c3ccccn3)no2)c1OC | 8.51% (inactive)
107 | CN(C(=O)c1cc2c(=O)n3ccccc3nc2n1C)C1CCCCC1 | 15.1% (inactive)
108 | Brc1ccc(-c2noc(-c3ccccc3)n2)o1 | 4.42% (inactive)
109 | Brc1ccc(-c2nc(-c3ccccc3)no2)o1 | 6.82% (inactive)
110 | O=C(c1ccc(-c2cccc(Cl)c2Cl)o1)N1CCOCC1 | 12.7% (inactive)
111 | O=C(c1ccc(-c2ccccc2Cl)o1)N1CCCCCCC1 | 7.93% (inactive)
112 | CC(C)(C)c1ccc(OCc2ccc(C(=O)NCc3cccnc3)o2)cc1 | 5.47% (inactive)
113 | O=c1ncn(-c2cccc(Cl)c2)c2ccccc12 | 1.23% (inactive)
114 | O=C(Nc1nccs1)c1ccc(N2CCOCC2)c([N+](=O)[O-])c1 | 14.1% (inactive)
115 | Cc1occc1C(=O)N/N=C/C(Br)=C\c1ccccc1 | 13.2% (inactive)
116 | O=C(N/N=C/c1cccc(OCc2ccccc2)c1)c1cccs1 | 4.1% (inactive)
117 | COc1ccc(CN2C(=O)C(C)S/C2=N/N=C/c2ccco2)cc1 (stereo not drawn) | 10.9% (inactive)
118 | CCCc1cc(C(=O)NC2CCCCC2)no1 | 18.1% (inactive)
119 | O=C(Nc1nc2cc3c(cc2s1)OCCO3)c1cccs1 | 0.063% (inactive)
120 | CC(=O)Nc1nc2cc3c(cc2s1)OCCO3 | 9.37% (inactive)
121 | Cc1c(C(=O)Nc2ccc(Br)cc2)cnn1C | 17.6% (inactive)
122 | Nc1nc(N)nc(-c2cccc(Br)c2)n1 | 12.6% (inactive)
123 | Cc1ccc(F)c(CNC(=O)C2(C)CCCN2C(=O)C(C)C)c1F (stereo not drawn) | 0.12% (inactive)
